Bioluminescence data for 40 molecules are collected here from the supplement of paper PMC10811239.

The subject of this assay is LEGO organoid PT (PTEN-/-; TP53-/-). Put plainly: bioluminescence (viable cell) signal fold change after vs before treatment, normalised to DMSO (ratio); higher = more tumour cell growth / less inhibition. As to conditions: 10 µM; treatment time 6 days. How it is done: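 Luc2-labelled iPSC-derived glioblastoma-like organoids (LEGOs, genotypes PT = PTEN-/-;TP53-/-, PTCC = plus CDKN2A/B-/-, PTN = plus NF1-/-) were treated with 10 uM drug for 6 days (applied every other day) at 37 C. Bioluminescence imaging was done before treatment and 2 days after the last dose. BLI signals were normalised to the DMSO control on the same day and then to the pre-treatment signal (N=3).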
Take `CC[C@@H]1/C=C(\C)C[C@H](C)C[C@H](OC)[C@H]2O[C@@](O)(C(=O)C(=O)N3CCCC[C@H]3C(=O)O[C@H](/C(C)=C/[C@@H]3CC[C@H](Cl)[C@H](OC)C3)[C@H](C)[C@@H](O)CC1=O)[C@H](C)C[C@@H]2OC` [Pimecrolimus]: the bioluminescence came out at 1.29. Consider `O=C1[N-]C(=O)C(c2ccccc2)(c2ccccc2)N1.[Na+]` [Phenytoin sodium], for which the bioluminescence amounted to 0.855. For the molecule `O=C(CCCCCCC(=O)Nc1ccccc1)NO` [Vorinostat], the bioluminescence amounted to 1.13. Take `NCCS(=O)(=O)O` [Taurine]: the bioluminescence turned out to be 1.84. Regarding `O=c1cc(O)c(Cl)c[nH]1` [Gimeracil], the bioluminescence was 0.79. With `NC(=O)N1c2ccccc2C=Cc2ccccc21` [Carbamazepine], the bioluminescence was 0.803. As for `C=CC(=O)Nc1cc(Nc2nccc(-c3cn(C)c4ccccc34)n2)c(OC)cc1N(C)CCN(C)C` [Osimertinib], the bioluminescence was determined as 0.644. For `CS(=O)(=O)OCCCCOS(C)(=O)=O` [Busulfan], the bioluminescence was 2.15.

As for `NS(=O)(=O)c1cc2c(cc1Cl)N=CNS2(=O)=O` [Chlorothiazide], the bioluminescence is 0.96. Regarding `O=c1[nH]cnc2c1ncn2[C@H]1CC[C@@H](CO)O1` [Didanosine], the bioluminescence amounted to 0.958. `CC1=NN(c2ccccc2)C(=O)C1` [Edaravone]: the bioluminescence stood at 0.893.

With `O=C(CCCN1CC=C(n2c(=O)[nH]c3ccccc32)CC1)c1ccc(F)cc1` [Droperidol], the bioluminescence came to 1.37. Take `Nc1ncnc2c1ncn2[C@@H]1O[C@H](CO)[C@@H](O)[C@H]1O` [Adenosine]: the bioluminescence amounted to 2.1. Regarding `CCCCCCCCCCC[C@@H](C[C@@H]1OC(=O)[C@H]1CCCCCC)OC(=O)[C@H](CC(C)C)NC=O` [Orlistat], the bioluminescence was found to be 1.4.

Regarding `Clc1ccc(COC(Cn2ccnc2)c2ccc(Cl)cc2Cl)c(Cl)c1.O=[N+]([O-])O` (stereo not given) [Miconazole nitrate], the bioluminescence turned out to be 0.225.

Take `Cl.NC12CC3CC(CC(C3)C1)C2` [Amantadine hydrochloride]: the bioluminescence was determined as 0.852. Take `Cl.N=C(N)NC(=O)Cc1c(Cl)cccc1Cl` [Guanfacine hydrochloride]: the bioluminescence was found to be 1.1. In the case of `CC(=O)c1c(C)c2cnc(Nc3ccc(N4CCNCC4)cn3)nc2n(C2CCCC2)c1=O.O=S(=O)(O)CCO` [Palbociclib Isethionate], the bioluminescence stood at 3.4. On to `CCC1=C[C@@H]2CN(C1)Cc1c([nH]c3ccccc13)[C@@](C(=O)OC)(c1cc3c(cc1OC)N(C)[C@H]1[C@@](O)(C(=O)OC)[C@H](OC(C)=O)[C@]4(CC)C=CCN5CC[C@]31[C@@H]54)C2.O=C(O)[C@H](O)[C@@H](O)C(=O)O.O=C(O)[C@H](O)[C@@H](O)C(=O)O` [Vinorelbine Tartrate], for which the bioluminescence amounted to 1.03. Consider `O=C1NC(=O)C(c2ccccc2)(c2ccccc2)N1` [Phenytoin], for which the bioluminescence was 0.795. Then `CC/C(=C(\c1ccccc1)c1ccc(OCCN(C)C)cc1)c1ccccc1.O=C(O)CC(O)(CC(=O)O)C(=O)O` [Tamoxifen Z-isomer citrate], with 0.933; and `S=c1nc[nH]c2nc[nH]c12` [Mercaptopurine], with 4.23. For the molecule `CS(=O)(=O)CCNCc1ccc(-c2ccc3ncnc(Nc4ccc(OCc5cccc(F)c5)c(Cl)c4)c3c2)o1.Cc1ccc(S(=O)(=O)O)cc1.Cc1ccc(S(=O)(=O)O)cc1` [Lapatinib Ditosylate], the bioluminescence stood at 1.34. Consider `C/C(O)=C(\C#N)C(=O)Nc1ccc(C(F)(F)F)cc1` [Teriflunomide], for which the bioluminescence came to 1.68. Next, `COc1ccccc1OCC(O)COC(N)=O` (stereo not given) [Methocarbamol]: 0.829. Next, `Oc1c(I)cc(Cl)c2cccnc12` [Clioquinol]: 0.859; `CCc1c2c(nc3ccc(OC(=O)N4CCC(N5CCCCC5)CC4)cc13)-c1cc3c(c(=O)n1C2)COC(=O)[C@]3(O)CC.Cl.O.O.O` [Irinotecan hydrochloride trihydrate]: 0.98. Turning to `O.O.O.O.O.O.O.O=C1CN(/N=C/c2ccc(-c3ccc([N+](=O)[O-])cc3)o2)C(=O)[N-]1.O=C1CN(/N=C/c2ccc(-c3ccc([N+](=O)[O-])cc3)o2)C(=O)[N-]1.[Na+].[Na+]` [Dantrolene sodium hemiheptahydrate], the bioluminescence turned out to be 0.935.

For `CCCc1nc(C)c2c(=O)[nH]c(-c3cc(S(=O)(=O)N4CCN(CC)CC4)ccc3OCC)nn12` [Vardenafil], the bioluminescence came out at 1.36. For `CN(C)CCc1c[nH]c2ccc(Cn3cncn3)cc12.O=C(O)c1ccccc1` [Rizatriptan benzoate], the bioluminescence was found to be 0.898. Regarding `C[C@H]1[C@H](NC(=O)/C(=N\OC(C)(C)C(=O)O)c2csc(N)n2)C(=O)N1S(=O)(=O)O` [Aztreonam], the bioluminescence came to 1.04. With `Nc1nc(Cl)nc2c1ncn2[C@H]1C[C@H](O)[C@@H](CO)O1` [Cladribine], the bioluminescence amounted to 1.81.

As for `CC/C(=C(\c1ccccc1)c1ccc(OCCN(C)C)cc1)c1ccccc1` [Tamoxifen], the bioluminescence came out at 0.646. Consider `COCCOC(=O)C1=C(C)NC(C)=C(C(=O)OC(C)C)C1c1cccc([N+](=O)[O-])c1` (stereo not given) [Nimodipine], for which the bioluminescence was 1.49. `CNCC[C@@H](Oc1ccccc1C)c1ccccc1.Cl` [Atomoxetine hydrochloride]: the bioluminescence was 0.833. As to `CC(=O)NCCCS(=O)(=O)[O-].CC(=O)NCCCS(=O)(=O)[O-].[Ca+2]` [Acamprosate calcium], the bioluminescence is 2.61. Regarding `Cc1cc(C)cc(OCC2CNC(=O)O2)c1` (stereo not given) [Metaxalone], the bioluminescence stood at 1.24. In the case of `CN1CCN(C2=Nc3cc(Cl)ccc3Nc3ccccc32)CC1` [Clozapine], the bioluminescence worked out at 1.13.

With `CCOC(=O)OC(C)OC(=O)[C@@H]1N2C(=O)[C@@H](NC(=O)[C@H](N)c3ccccc3)[C@H]2SC1(C)C.Cl` (stereo not given in full) [Bacampicillin hydrochloride], the bioluminescence is 0.788. Next, `Cl.O.O=C1Cc2cc(CCN3CCN(c4nsc5ccccc45)CC3)c(Cl)cc2N1` [Ziprasidone hydrochloride monohydrate]: 0.909.
